# Source: ChEMBL document CHEMBL2218924, “A broad activity screen in support of a chemogenomic map for kinase signalling research and drug discovery” (Biochem J, 2013)
# Target: Death-associated protein kinase 1 (Homo sapiens) (UniProt P53355)
# Details: at 1 µM
# Death-associated protein kinase 1 (Homo sapiens), sequence (P53355 whole entry, looked up): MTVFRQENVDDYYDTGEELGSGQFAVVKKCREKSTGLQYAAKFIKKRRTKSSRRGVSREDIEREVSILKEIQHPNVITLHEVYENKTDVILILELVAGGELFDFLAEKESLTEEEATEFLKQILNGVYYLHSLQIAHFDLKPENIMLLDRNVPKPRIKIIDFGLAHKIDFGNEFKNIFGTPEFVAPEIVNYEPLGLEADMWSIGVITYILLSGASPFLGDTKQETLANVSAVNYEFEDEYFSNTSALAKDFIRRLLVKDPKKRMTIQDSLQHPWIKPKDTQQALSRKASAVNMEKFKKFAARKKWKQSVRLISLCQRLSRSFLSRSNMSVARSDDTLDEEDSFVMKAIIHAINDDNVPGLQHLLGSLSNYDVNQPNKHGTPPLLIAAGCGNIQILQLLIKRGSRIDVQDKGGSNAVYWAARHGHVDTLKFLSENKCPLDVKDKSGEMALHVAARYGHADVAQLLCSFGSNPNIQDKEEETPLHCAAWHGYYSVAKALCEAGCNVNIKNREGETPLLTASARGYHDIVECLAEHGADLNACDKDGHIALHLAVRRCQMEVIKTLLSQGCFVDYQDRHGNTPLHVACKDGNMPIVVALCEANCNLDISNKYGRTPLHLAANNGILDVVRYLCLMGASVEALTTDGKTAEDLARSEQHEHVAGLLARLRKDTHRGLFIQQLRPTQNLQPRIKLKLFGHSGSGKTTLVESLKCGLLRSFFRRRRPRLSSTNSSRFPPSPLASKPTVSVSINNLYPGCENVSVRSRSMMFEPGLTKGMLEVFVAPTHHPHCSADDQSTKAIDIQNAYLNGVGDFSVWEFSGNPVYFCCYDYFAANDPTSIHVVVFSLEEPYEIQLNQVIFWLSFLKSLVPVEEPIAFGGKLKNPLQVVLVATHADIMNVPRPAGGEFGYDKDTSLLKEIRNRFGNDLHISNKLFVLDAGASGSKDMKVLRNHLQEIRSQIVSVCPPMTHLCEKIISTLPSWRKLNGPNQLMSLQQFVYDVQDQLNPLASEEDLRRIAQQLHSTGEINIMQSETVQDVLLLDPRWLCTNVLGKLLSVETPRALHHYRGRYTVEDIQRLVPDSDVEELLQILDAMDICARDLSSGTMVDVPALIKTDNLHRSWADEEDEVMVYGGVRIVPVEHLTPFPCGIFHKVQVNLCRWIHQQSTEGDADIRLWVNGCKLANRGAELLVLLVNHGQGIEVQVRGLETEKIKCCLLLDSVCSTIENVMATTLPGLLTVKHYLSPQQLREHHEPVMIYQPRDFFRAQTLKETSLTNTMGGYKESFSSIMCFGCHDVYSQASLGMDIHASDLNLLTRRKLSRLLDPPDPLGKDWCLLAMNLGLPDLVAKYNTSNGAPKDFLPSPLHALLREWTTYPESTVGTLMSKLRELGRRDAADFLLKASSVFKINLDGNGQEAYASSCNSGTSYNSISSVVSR
row,Structure (SMILES),residual activity [%]
1,CN(C)CCCn1cc(C2=C(c3c[nH]c4ccccc34)C(=O)NC2=O)c2ccccc21,106
2,CC(C)[C@H](CO)Nc1nc(Nc2cccc(Cl)c2)c2ncn(C(C)C)c2n1,87
3,COC(=O)[C@@]1(O)C[C@H]2O[C@]1(C)n1c3ccccc3c3c4c(c5c6ccccc6n2c5c31)C(=O)NC4,48
4,COc1ccc2c(c1)/C(=C/c1cnc[nH]1)C(=O)N2,100
5,C[S+]([O-])c1ccc(-c2nc(-c3ccc(F)cc3)c(-c3ccncc3)[nH]2)cc1 (stereo not given),85
6,O=C1Nc2ccccc2/C1=C1/Nc2ccccc2/C1=N\OCCC(O)CO (stereo not given),81
7,Nc1cccc(-c2cc3c(Oc4cccc(O)c4)ncnc3[nH]2)c1,89
8,N/C(=N\[N+](=O)[O-])N/N=C\c1ccc(-c2cccc([N+](=O)[O-])c2)o1,93
9,NC(=O)Nc1sc(-c2ccc(F)cc2)cc1C(N)=O,83
10,CSc1nc(-c2ccc(F)cc2)c(-c2ccnc(NC(C)c3ccccc3)c2)[nH]1 (stereo not given),91
11,COc1cc2ncnc(Nc3ccc(OCc4ccccc4)cc3)c2cc1OC,94
12,Cc1cncc2cccc(S(=O)(=O)N3CCCN(C(=O)CN)C[C@H]3C)c12,88
13,O=C1NC(=O)c2c1c1c3ccccc3[nH]c1n1cncc21,57
14,COc1cc(OC)c(/C=C2\C(=O)Nc3ccccc32)c(OC)c1,84
15,O=C1C(Cl)=C(N2C(=O)CCC2=O)C(=O)c2ccccc21,91
16,O=[N+]([O-])/C=C/c1ccc2c(c1)OCO2,85
17,CCn1cnc2c(Nc3cccc(Cl)c3)nc(N[C@@H]3CCCC[C@@H]3N)nc21,96
18,O=C1NC(=O)c2c1c1c3ccccc3n3c1c1c2c2ccccc2n1C1CCC3O1,49
19,O=C1NC(=O)/C(=C/c2ccc3c(c2)OC(F)(F)O3)S1,98
20,COc1ccc2c(c[n+](C)c3c4cc5c(cc4ccc23)OCO5)c1OC,94
21,O=C1NC(=O)c2c1c1c3ccccc3[nH]c1c1[nH]c3cc(Br)ccc3c21,85
22,O=C1Nc2ccc3ncsc3c2/C1=C/c1c[nH]cn1,85
23,CCc1nc(-c2ccc(OC)cc2)[nH]c1-c1ccncc1,101
24,Cc1cccc(-c2[nH]c(C(C)(C)C)nc2-c2ccc3c(c2)OCO3)n1,79
25,O=C(CCCc1ccc(-c2ccccc2F)cc1)Nc1ccc(O)cc1,95
26,O=c1[nH]c2ccccc2n1C1CCN(Cc2ccc(-c3nc4cc5[nH]cnc5cc4nc3-c3ccccc3)cc2)CC1,93
27,CC(C)(C)c1cc(C=C(C#N)C#N)cc(Br)c1O,101
28,c1cc(-c2cnn3cc(-c4ccc(OCCN5CCCCC5)cc4)cnc23)ccn1,76
29,Nc1nc(Nc2ccc(S(N)(=O)=O)cc2)nn1C(=O)c1c(F)cccc1F,97
30,CCN(CC)CCCCN1c2ccccc2Oc2ccc(Cl)cc21,107
